Experimental data published in PubChem BioAssay (NCATS).
Inconclusive results are not listed. Active and inactive are the calls of the source. Calls come from the whole dose curve; as a rule, active = well fitted inhibition curve with a large enough effect; inconclusive = small, poorly fitted or top-dose-only effect; inactive = flat fitted curve, though single readings scatter.

Experiments:
Assay in all cases: Cytotoxic Profiling of Annotated Libraries Using Quantitative High-Throughput Screening (AID 1296008); note: nearly all actives have a fitted effect of over 60% in size
Settings in all cases: Five cell lines viability, CellTiter-Glo ATP luminescence, 48-72 h; max response: hits give low values
[1] = tested on: CRL-7250
Outline: (§1)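 Cells exposed to compounds for 48 or 72 hr at 37 degrees Celsius. Viability read as ATP-coupled luminescence with CellTiter-Glo after 10 min at room temperature.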

[2] = tested on: HEK293
Outline: as §1

[3] = tested on: HaCat
Outline: as §1

[4] = tested on: KB-3-1
Outline: as §1

[5] = tested on: NIH3T3
Outline: as §1

Measured: max response
% is set by controls: 0 for no effect and ±100 for the full control effect.

CC1(C)CC[C@]2(C(=O)O[C@@H]3O[C@H](CO)[C@@H](O)[C@H](O)[C@H]3O)CC[C@]3(C)C(=CCC4[C@@]5(C)CC[C@H](OC6OC(C(=O)O)C(OC7OC(CO)C(O)C(O)C7O)C(O)C6O)C(C)(C)C5CC[C@]43C)C2C1 (stereo not given in full)
inactive: [1] 0.724% | [2] 3.09% | [3] | [4] | [5]

O=C(O)c1cc(O[C@@H]2O[C@H](CO)[C@@H](O)[C@H](O)[C@H]2O)ccc1O
inactive: [1] -1.11% | [2] -8.21% | [3] | [4] 1.47% | [5]

c1ccc2c(Nc3nnc(-c4ccncc4)s3)cccc2c1
inactive: [1] 3.08% | [2] | [3] -11.3% | [4] 9.81% | [5] -0.252%

C=C1[C@@H]2CC[C@@]3(C)[C@H](c4ccoc4)OC(=O)C[C@]13O[C@H]1CC(=O)C(C)(C)[C@H](C(O)C(=O)OC)[C@]12C (stereo not given in full)
inactive: [1] -0.794% | [2] -5.89% | [3] | [4] | [5]

CC1(C)CC[C@]2(C(=O)O[C@@H]3O[C@H](CO[C@@H]4O[C@H](CO)[C@@H](O)[C@H](O)[C@H]4O)[C@@H](O)[C@H](O[C@@H]4O[C@H](CO)[C@@H](O)[C@H](O)[C@H]4O)[C@H]3O)CC[C@]3(C)C(=CCC4[C@@]5(C)CC[C@H](O[C@@H]6OC[C@@H](O)[C@H](O)[C@H]6O)[C@@](C)(C(=O)O)C5CC[C@]43C)[C@@H]2C1 (stereo not given in full)
inactive: [1] | [2] -19.5% | [3] -27.8% | [4] | [5]

Cc1nnc(-c2ccc3occ(-c4ccc(S(C)=O)cc4)c3c2)o1 (stereo not given)
inactive: [1] | [2] -3.27% | [3] -2.4% | [4] | [5]

Cn1nccc1-c1ccccc1Oc1ccc(S(=O)(=O)Nc2nccs2)cc1C#N
inactive: [1] | [2] | [3] -17.4% | [4] 2.49% | [5] 0.589%

CN(C)CCC[C@]1(c2ccc(F)cc2)OCc2cc(C#N)ccc21
inactive: [1] 1.86% | [2] -1.92% | [3] | [4] -2.48% | [5]

COc1cc(O)cc2c1C(=O)OC(C)CCCCCCC2 (stereo not given)
inactive: [1] 0.54% | [2] -6.62% | [3] | [4] | [5] -11.2%

CCC(C)C1NC(=O)C2C(C)CCN2C(=O)C(CC(O)CO)OC(=O)CCNC(=O)C(C)N(C)C(=O)C(C(C)C)N(C)C1=O (stereo not given)
inactive: [1] -3.99% | [2] -0.256% | [3] | [4] 0.529% | [5]

C/C1=C\CC(C)(C)/C=C/C/C(C(=O)O)=C/CC1
inactive: [1] -3% | [2] -13.3% | [3] | [4] -12.2% | [5]

COc1cnc(-c2ccc(Cn3c(CC(C)(C)C(=O)O)c(SC(C)(C)C)c4cc(OC[C@@H]5Cc6ccccc6N5C(C)=O)ccc43)cc2)nc1
inactive: [1] -2.77% | [2] -2.16% | [3] | [4] -12.4% | [5] -14.7%

O=C(OC[C@H]1O[C@H](O[C@H]2CO[C@H](CO)[C@@H](O)[C@@H]2O)[C@H](O)[C@@H](O)[C@H]1O)c1ccccc1
inactive: [1] -5.33% | [2] | [3] -15.9% | [4] -0.911% | [5] 4.33%

CC1(C)CC[C@]2(C(=O)O)CC[C@]3(C)C(=CCC4[C@@]5(C)CC[C@H](O[C@H]6O[C@H](C(=O)O)[C@@H](O)[C@H](O[C@@H]7O[C@H](CO)[C@H](O)[C@H](O)[C@H]7O)[C@H]6O)C(C)(C)C5CC[C@]43C)[C@@H]2C1 (stereo not given in full)
inactive: [1] | [2] | [3] 3.39% | [4] 4.97% | [5] -6.78%

CC(=O)/C=C/C1(O)C(C)CC(O[C@@H]2O[C@H](CO)[C@@H](O)[C@H](O)[C@H]2O)CC1(C)C (stereo not given in full)
inactive: [1] | [2] 1.81% | [3] | [4] | [5] -2.62%

O=C(O)Cn1nnc(-c2ccc(CN(CCCCOc3ccc(CN4CCCC4)cc3)CCc3ccccc3)cc2)n1
inactive: [1] | [2] -0.898% | [3] | [4] 9.81% | [5]

C=CC(C)(CCC=C(C)C)O[C@@H]1O[C@H](CO)[C@@H](O)[C@H](O)[C@H]1O (stereo not given in full)
inactive: [1] -23.7% | [2] -6.28% | [3] -2.03% | [4] 6.36% | [5]
